Test results taken from PubChem BioAssay AID1159606 (Sanford-Burnham Center for Chemical Genomics, 2016).
In all, about 360,000 compounds went through this assay and about 7,300 (2%) were called active. Shown is part of a subset that was picked to be rich in actives. Unmarked numbers belong to inactive results. Rule as the data show it: active = inhibition above about 50%; inactive = the rest.

Test: inhibitors of TWEAK-Fn14 signaling, primary screen, luciferase reporter cells, uHTS (AID 1159606)
Conditions: TWEAK-stimulated Fn14 reporter cells, luciferase luminescence, 8 h; at 10 µM; stronger effect = higher value

| SMILES | inhibition |
| --- | --- |
| Cc1c(Cl)cccc1NC(=O)Nc1ccc(C(=O)N2CCCC2)cc1 | 5.68% |
| Cc1noc(C)c1COC(=O)Cn1c(C)nc2ccccc21 | -13% |
| CCOC(=O)c1cc(-c2sc(NC(=O)c3ccccc3)nc2C)n(Cc2ccccc2)n1 | 54.7% (active) |
| COC(=O)c1ccc2nc(-c3ccc(F)cc3)c(Cc3ccc(C)cc3)n2c1 | -0.5% |
| CN(C)S(=O)(=O)c1ccc(N2CCCC2)c(C(=O)Nc2cccc(F)c2)c1 | 0.2% |
| COc1ccc(-c2csc(NC3OC(=O)c4ccccc43)n2)cc1 (stereo not drawn) | 66.2% (active) |
| O=C(Nc1ccccn1)C1CCN(S(=O)(=O)c2ccccc2)CC1 | -18.5% |
| CS/C(=C\C(=O)c1ccco1)Nc1ccccc1Cl | -3.35% |
| CC(=NCc1ccco1)c1c(C(F)(F)F)[nH]n(-c2nc3ccccc3s2)c1=O | 75.8% (active) |
| COC(=O)c1ccccc1Oc1c(F)c(F)nc(N2CCOCC2)c1F | -14.1% |
| CC(=O)c1ccc(NC(=O)C(C)N(C)CC(=O)Nc2ccccc2Cl)cc1 (stereo not drawn) | -3.04% |
| CC1(C)Cc2ccccc2/C(=C/C(=O)c2ccccc2)N1 | -22.4% |
| CN(Cc1cn(Cc2ccc(C(F)(F)F)cc2)nn1)C1CN(Cc2cn(Cc3ccc(C(F)(F)F)cc3)nn2)S(=O)(=O)C1 (stereo not drawn) | 33.8% |
| Cc1ccc(NC2CCCN(C(=O)CCC3(C)CC3)C2)cc1C (stereo not drawn) | -13.8% |
| CSc1nc(-c2ccco2)nn1C(=O)c1ccccc1Cl | 51% (active) |
| COc1ccc(C(=O)n2nc(-c3ccc(Cl)cc3)nc2N)cc1OC | 64.1% (active) |
| COc1ccc(N2CC(C(=O)N[C@@H](C)C(=O)N3CCCCC3)CC2=O)cc1 (stereo partly drawn) | -3.79% |
| Oc1ccc2nc(Cc3ccccc3)[nH]c2c1 | -12.2% |
| CCCOc1ccc(F)cc1-c1cc(C(=O)NCc2ccc(F)cc2)[nH]n1 | 24.1% |
| C=CCn1c(SCC(=O)NC(=O)Cc2ccccc2)nc2ccccc2c1=O | 14% |
| Cc1ccc2nc(-c3ccc(NC(=O)c4cccnc4)cc3)oc2c1 | 71.4% (active) |
| COc1ccc2c(c1)CC[C@@H]1[C@@H]2CC[C@]2(C)C(=O)CC[C@@H]12 | -3.91% |
| Clc1ccc(COn2c(-c3ccc(Cl)cc3Cl)nc3ncccc32)cc1 | 11.7% |
| CCc1ccc([C@@H]2CC(=O)[C@@H]3CN(S(=O)(=O)c4ccc(C)cc4)[C@H](c4ccc(Cl)cc4)C[C@@H]3N2S(=O)(=O)c2ccc(C)cc2)cc1 | -18.3% |
| CCc1ccc2c(c1)NC(=O)C2(C)Cc1ccc(OC(F)(F)F)cc1 (stereo not drawn) | 8.25% |
| CCCS(=O)(=O)NC(=O)C1(C)CCCN(C(=O)c2cccs2)C1 (stereo not drawn) | -4% |
| Cc1cc(Br)ccc1NC(=O)c1sc2ncn(CC(=O)N3CCN(c4ccccn4)CC3)c(=O)c2c1C | 9.08% |
| N#Cc1cccc(NC(=O)c2cc(C3CCCCN3C(=O)CCc3ccccc3)on2)c1 (stereo not drawn) | 26.1% |
